# Assay outcomes deposited in PubChem by NMMLSC.
# RGS16-Gao: modulators of RGS16 binding to Galphao, primary screen, biochemical, human proteins, multiplexed bead flow cytometry. AID 1441, 2008. binding response (% of control), % at 10 µM. actives 0.38% (n = 220,000). bead-based flow cytometry RGS16-Galphao binding, fluorescence; actives lie on both sides;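 also: Galphao activated by GDP with aluminum fluoride before binding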
# Target sequence (O15492 whole entry, looked up): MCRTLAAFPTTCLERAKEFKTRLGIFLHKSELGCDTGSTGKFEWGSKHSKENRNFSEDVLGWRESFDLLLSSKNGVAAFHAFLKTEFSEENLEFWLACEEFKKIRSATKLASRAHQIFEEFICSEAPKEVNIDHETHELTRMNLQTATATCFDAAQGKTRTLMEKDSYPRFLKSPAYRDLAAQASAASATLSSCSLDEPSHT
# Target sequence (P09471 whole entry, looked up): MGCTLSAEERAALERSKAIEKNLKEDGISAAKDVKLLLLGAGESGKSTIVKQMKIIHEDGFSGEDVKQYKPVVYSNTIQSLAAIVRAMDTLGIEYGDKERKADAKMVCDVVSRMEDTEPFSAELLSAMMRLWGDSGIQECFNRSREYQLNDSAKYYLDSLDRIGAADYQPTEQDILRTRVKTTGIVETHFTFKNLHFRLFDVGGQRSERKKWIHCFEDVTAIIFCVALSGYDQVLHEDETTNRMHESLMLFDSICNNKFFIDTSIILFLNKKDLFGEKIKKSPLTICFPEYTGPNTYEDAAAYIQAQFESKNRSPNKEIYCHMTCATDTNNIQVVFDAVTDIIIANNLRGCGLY
# RGS7-Gao: RGS7-Galphao binding modulators, primary screen, biochemical, multiplexed bead flow cytometry | actives lie on both sides | actives 0.35% (n = 220,000) | binding response (% of control), % at 10 µM | Guanine nucleotide-binding protein G(o) subunit alpha (Homo sapiens), P09471; in the data active = binding response below about 49% or above about 150%; inconclusive = no clear call, values can overlap the other calls; inactive = in between;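 also: fluorescent Galphao held in activated GDP-AlF4 state binding bead-coupled RGS7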
# Target sequence (P09471 whole entry, looked up): as above
# RGS4-Gao reg: modulators of RGS4 binding to Galphao, primary screen, biochemical, multiplexed bead flow cytometry; actives lie on both sides; binding response (% of control), % at 10 µM; actives 0.33% (n = 220,000); AID 1415, 2008; in the data active = binding response below about 49% or above about 150%; inactive = in between;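 also: fluorescent Galphao activated with aluminum fluoride binding bead-coupled RGS4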
# GSH bead fluor: compound fluorescence on glutathione beads, profiling panel, artefact control, biophysical, 488/530 nm, flow cytometry. GSH beads flow cytometry, compound fluorescence 488/530 nm; active compounds read high. fluorescence (KMESF) at 10 µM. actives 0.25% (n = 190,000); in the data active = fluorescence above about 89;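 also: glutathione beads carrying GST-tagged Bcl family fusion proteins plus one bare bead set; values are compound well signal with DMSO vehicle wells as background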
# Avidin fluor: green autofluorescence of compounds with avidin beads – biophysical, 488/530 nm, flow cytometry, artefact control, profiling panel. AID 1775, 2009. fluorescence (KMESF) at 10 µM. actives 0.38% (n = 220,000). compound fluorescence 488/530 nm; active compounds read high; in the data active = fluorescence above about 47
# RGS8-Gao: RGS8-Galphao binding modulators, primary screen, biochemical, multiplexed bead flow cytometry; Guanine nucleotide-binding protein G(o) subunit alpha (Homo sapiens), P09471; actives lie on both sides; response (percent of control binding), % at 10 µM; actives 0.34% (n = 220,000); AID 1423, 2008; in the data active = response below about 60% or above about 140%; inactive = in between;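 also: Galphao activated as the GDP aluminium fluoride complex binding bead-coupled RGS8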
# RGS-Gao: modulators of RGS–Galpha-o binding, primary screen, biochemical, multiplexed beads, flow cytometry, RGS4/7/8/16/19. shares compounds with RGS16-Gao. multiplexed bead flow cytometry. RGS4–Galpha-o binding response, % at 10 µM. actives 99% (n = 1,600);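 also: fluorescently labeled Galpha-o bound to GDP with aluminium fluoride binding biotinylated RGS beads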
# Avidin counter: disruption of biotin probe capture by avidin, counter-screen for RGS protein interaction modulators, biochemical, flow cytometry, bead-based; streptavidin beads, fluorescein-biotin binding; inhibition, % at 10 µM; 1,700 tested, under 10 active; AID 1783, 2009; shares compounds with RGS16-Gao;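 active = inhibition above 50%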;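 also: median green fluorescence of gated singlet beads compared with DMSO control wells; 0% = DMSO wells and 100% = complete loss of bead fluorescence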
# RGS8-Gao single: RGS8-Galphao binding modulators, confirmation, biochemical, multiplexed bead flow cytometry, single concentration; shares compounds with RGS16-Gao; bead-based flow cytometry RGS8-Galphao binding, fluorescence; actives lie on both sides; binding response (% of control), % at 10 µM; actives 3% (n = 1,700); AID 1836, 2009; in the data active = binding response below about 72% or above about 130%; inactive = in between;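 also: Galphao activated as GDP AlF4 complex before binding bead RGS8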
# RGS7-Gao confirm: RGS7-Galphao binding modulators, confirmation, biochemical, multiplexed bead flow cytometry, single concentration; shares compounds with RGS16-Gao; bead-based flow cytometry RGS7-Galphao binding; actives lie on both sides; response (percent of control binding), % at 10 µM; actives 7.8% (n = 1,700); AID 1837, 2009; in the data active = response below about 75% or above about 130%; inactive = in between;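 also: fluorescent Galphao activated with GDP and aluminum fluoride binding bead-coupled RGS7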
# RGS16-Gao single: modulators of RGS16-Galphao protein binding, confirmation, biochemical, single concentration, multiplexed bead flow cytometry; shares compounds with RGS16-Gao; bead-based flow cytometry; actives lie on both sides; response (% of control binding), % at 10 µM; actives 4% (n = 1,700); AID 1838, 2009; in the data active = response below about 74% or above about 130%; inactive = in between;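 also: Galphao activated as the GDP aluminium fluoride complex binding bead-coupled RGS16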
# RGS4-Gao confirm: modulators of RGS4-Galphao protein binding, confirmation, biochemical, single concentration, multiplexed bead flow cytometry; shares compounds with RGS16-Gao; actives lie on both sides; binding response (% of control), % at 10 µM; actives 4% (n = 1,700); in the data active = binding response below about 74% or above about 130%; inactive = in between
# RGS19-Gao single: regulators of RGS19-Galphao binding, confirmation, biochemical, single point, multiplexed bead flow cytometry. shares compounds with RGS16-Gao. bead-based flow cytometry RGS19-Galphao binding; actives lie on both sides. response (percent of control binding), % at 10 µM. actives 5% (n = 1,700). AID 1841, 2009; in the data active = response below about 50% or above about 160%; inactive = in between;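 also: 100% = no compound control and 0% = blank background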
# Starred values were filed as active, the others as inactive; ? = inconclusive; nt = no result shown; [ ] = another dose, or the depositor's remark. Hits are enriched below; roughly 1.2% of the tested compounds scored in any of these assays. Unless noted, no rule for the calls is given here.
SMILES,RGS16-Gao,RGS7-Gao,RGS4-Gao reg,GSH bead fluor,Avidin fluor,RGS8-Gao,Avidin counter,RGS8-Gao single,RGS7-Gao confirm,RGS16-Gao single,RGS4-Gao confirm,RGS19-Gao single,others
O=C(c1cccs1)N1CCc2ccccc21,136,153*[activator],154*[activator],27,4,126,0,92,86,89,89,90,
O=C(C=C=Nc1ccccc1)C(=O)N=C=Cc1ccccc1,102,?,101,nt,3,102,nt,nt,nt,nt,nt,nt,
COCCNC(=O)/C(C#N)=C/c1ccc(-c2ccc(S(=O)(=O)N3CCOCC3)cc2)o1,-1.2*,84,79,6,5,74,2,98,116,103,108,121,RGS-Gao=79*
Nc1ccc(-c2nc3c(Cl)cc(N)cc3[nH]2)cc1,89,26*,78,2,1,63,1,103,100,107,101,128,RGS-Gao=78*
Cc1ccc(NC(=S)N2CCOCC2)c(C)c1,107,110,105,17,44,103,nt,nt,nt,nt,nt,nt,
CC(C)NCCCCOc1ccc(Br)cc1Cl,101,96,100,24,10,101,nt,nt,nt,nt,nt,nt,
CCCCn1nnc(NC(=O)c2cc3ccccc3o2)n1,426,127,134,33,4,148*[activator],1,110,119,111,115,106,RGS-Gao=134*
Nc1ccc(C(CC(=O)O)n2cccc2)cc1 (stereo unspecified),96,39*,83,7,13,72,-1,97,80,90,89,66,RGS-Gao=83*
COc1cc(CN2CCC(C(=O)N3CCN(c4ccccc4F)CC3)CC2)cc(OC)c1OC,102,99,100,35,8,100,nt,nt,nt,nt,nt,nt,
COc1ccc(OCCSCc2nnc(NC(=O)Nc3ccc(Cl)cc3)s2)cc1,103,97,99,13,7,101,nt,nt,nt,nt,nt,nt,
O=C1NC(=O)/C(=C/c2cccc(O)c2)N1,nt,nt,nt,nt,nt,nt,-1,98,95,98,98,95,
Cc1nc(N2CCCCC2)c(C#N)c(C)c1[N+](=O)[O-],133,148,156*[activator],25,16,105,0,102,97,101,96,103,
CC1CC(=O)C(C2c3ccccc3CCN2C(=O)CCl)C(=O)C1 (stereo unspecified),100,106,99,10,13,100,nt,nt,nt,nt,nt,nt,
O=S(=O)(N1CCCCC1)N1CCN(c2ccccc2F)CC1,119,156*[activator],105,15,70*,104,12,104,108,107,108,93,RGS-Gao=105*
O=C(NCCN1CCN(c2cccc(Cl)c2)CC1)C1CCCN(S(=O)(=O)c2cnc[nH]2)C1 (stereo unspecified),203,114,116,15,5,142*[activator],nt,nt,nt,nt,nt,nt,RGS-Gao=116*
COc1ccc(-n2c(SCC(=O)NCC3CCCO3)nc3ccccc32)cc1 (stereo unspecified),100,100,100,36,13,104,nt,nt,nt,nt,nt,nt,
Oc1ccc(/C=N/Nc2ncnc3nc[nH]c23)cc1,33,?,37*,nt,2,52*,-2,102,84,95,84,117,
COc1ccc(OCC(O)CNC(=O)Nc2cc(F)ccc2C)cc1 (stereo unspecified),96,?,102,nt,7,104,nt,nt,nt,nt,nt,nt,
Cc1ccc(NS(=O)(=O)c2cccc(C(=O)OCC(=O)NCc3ccco3)c2)cc1,444,148,163*[activator],231*,8,178*[activator],-1,97,93,94,93,74,
CCC(OC(=O)c1cc2sccc2n1C)C(=O)NCC1CCCO1 (stereo unspecified),203*[activator],161*[activator],190*[activator],43,47*,107,-1,101,95,99,99,106,
COCCCNC(=O)c1ccccc1Oc1ccccc1,100,97,97,15,7,100,nt,nt,nt,nt,nt,nt,
Cc1nnc2nc(-c3ccccc3)nc(-c3ccccc3)n12,91,?,92,nt,5,94,nt,nt,nt,nt,nt,nt,
Cc1cc(Cl)ccc1N=c1ssnc1Cl,19*,107,83,7,8,77,-1,87,93,78,97,55,RGS-Gao=83*
COc1ccc(-c2cnnc(N/N=C/c3c(C)nn(-c4ccccc4)c3Cl)n2)cc1,88,101,100,10,3,99,nt,nt,nt,nt,nt,nt,
CN(C)C1C(=O)c2ccccc2C1=O,90,93,93,12,13,96,nt,nt,nt,nt,nt,nt,
Cc1cccc(C(=O)N[C@H](C(=O)Nc2cccc(S(=O)(=O)N3CCCC3)c2)C(C)C)c1,110,?,109,nt,16,103,nt,nt,nt,nt,nt,nt,
